# G9a inh = blocks human histone lysine methyltransferase G9a | Potency, µM (doses to about 102 µM), actives largely listed as inhibitors | G9a H3K9 monomethylation, AlphaScreen, 2 h | AID 504332 | 350,000 compounds, 8.8% hits | Q96KQ7; also: nearly all actives have a fitted effect of over 75% in size
# Target sequence (Q96KQ7 913-1193 limits assumed): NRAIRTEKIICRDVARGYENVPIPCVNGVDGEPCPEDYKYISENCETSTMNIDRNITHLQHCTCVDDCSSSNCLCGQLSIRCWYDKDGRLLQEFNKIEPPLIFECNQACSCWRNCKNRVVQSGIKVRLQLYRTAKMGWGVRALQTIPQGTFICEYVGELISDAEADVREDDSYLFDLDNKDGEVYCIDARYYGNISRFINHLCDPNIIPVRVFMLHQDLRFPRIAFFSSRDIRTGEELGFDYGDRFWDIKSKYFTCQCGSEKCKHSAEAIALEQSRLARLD
#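 Chemiluminescent proximity detection of H3K9 monomethylation, read after 10 min bead incubation in the dark. Reaction: 20 nM G9a, 500 nM biotin-H3K9 peptide, 20 uM SAM cofactor, 2 h, room temperature, following 15 min enzyme-compound preincubation.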
# BAZ2B inh = inhibitors of human BAZ2B bromodomain. Q9UIF8. AlphaScreen BAZ2B-H3K14Ac peptide displacement. Potency, µM (series often up to 114 µM), hits mostly inhibitors. 360,000 compounds, 4.4% hits. AID 504333; also: nearly all actives have a fitted effect of over 60% in size
#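 AlphaScreen displacement: compounds (up to 110uM) incubated 30 min at room temperature with a preformed 50 nM BAZ2B/50 nM biotinylated H3K14Ac peptide complex in PBS pH 7.4 with Tween-20. Donor and acceptor beads at 10 ug/mL final added, 20 min light-protected before reading.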
# HP1b binding inh = blocks HP1-beta chromodomain binding to methylated histone tails; P83916; AlphaScreen HP1-beta / biotin-H3K9me3 peptide binding; Potency, µM (top dose mostly 114 µM), usual class: inhibitors; 390,000 compounds, 0.56% hits; AID 540317; also: nearly all actives have a fitted effect of over 70% in size
# Target sequence (P83916 whole entry, looked up): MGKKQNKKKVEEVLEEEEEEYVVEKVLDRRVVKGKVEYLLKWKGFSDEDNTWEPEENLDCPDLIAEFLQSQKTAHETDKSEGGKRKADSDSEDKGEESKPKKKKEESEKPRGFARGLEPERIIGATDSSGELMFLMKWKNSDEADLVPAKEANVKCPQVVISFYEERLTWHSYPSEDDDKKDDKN
#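 Compound inhibition of the preformed complex between 50 nM HP1-beta and 50 nM biotinylated H3K9me3 peptide was read by AlphaScreen. Buffer was PBS pH 7.4 with 0.01% Tween-20. Incubations ran 30 min at room temperature, with 10 ug/mL donor/acceptor beads.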
# Sfp PPTase inh = inhibitors of Bacillus subtilis Sfp phosphopantetheinyl transferase. Biochemical Sfp PPTase activity, qHTS. Potency, µM, actives largely listed as inhibitors. 310,000 compounds, 3.5% hits. AID 1490;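 also: the enzyme is Sfp with the accession as filed and its product quenches rhodamine fluorescence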
#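 After 15 min at room temperature with compound, 15 nM Sfp received 5 uM rhodamine-CoA plus 12.5 uM BHQ-2-ybbR (50 mM Hepes pH 7.6, 10 mM MgCl2). Rate came from the fluorescence difference over 30 min, ex 525/em 598 nm.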
# JMJD2A Tudor inh = blocks the human JMJD2A Tudor domain; O75164; AlphaScreen JMJD2A-Tudor / H3K4me3 peptide binding; Potency, µM (highest dose often 114 µM), actives largely listed as inhibitors; 390,000 compounds, 4.4% hits; also: nearly all actives have a fitted effect of over 50% in size
# Numbers stand for hits; . = inactive; ? = inconclusive; / = not tested or not shown; [ ] = remark or other dose. The list is not random: actives were taken first. Their share in the collection is about 12%. Calls follow the shape of the dose curve; as a rule, active = well fitted curve in the direction sought with a large enough effect; inconclusive = small, poorly fitted or top-dose-only effect, or another doubt; inactive = no such curve, though single readings can be large; an effect the other way counts as inactive or inconclusive.
SMILES,G9a inh,BAZ2B inh,HP1b binding inh,Sfp PPTase inh,JMJD2A Tudor inh
Cc1c(C)n(Cc2ccccc2)c2ncnc(N)c12,?,.,.,.,.
O=C(NO)c1cc(OCC(F)(F)F)ccc1OCC(F)(F)F,79µM,.,.,.,.
Cc1ccc2nc(-c3cccc(S(=O)(=O)N(C)C)c3)cn2c1,.,.,.,.,.
O=C(CSc1nnc(-c2cccnc2)n1Cc1ccco1)N1CCc2ccccc21,.,.,.,20µM,.
COc1ccc(-c2cc3ccccc3oc2=O)cc1NC(=O)c1ccc([N+](=O)[O-])o1,/,.,.,?,.
O=C(O)c1ccc(-n2c(-c3cc(C4CC4)[nH]n3)n[nH]c2=S)cc1,17.8µM,.,.,56.2µM,20µM
COc1ccc(C2C3=C(CCCC3=O)Nc3ccc4ncccc4c32)cc1OC (stereo not drawn),50µM,.,.,.,.
COC(=O)[C@@]1(Cc2ccc(F)cc2)[C@@H]2[C@@H](CC(=O)[C@H]2CC(=O)C(=O)N(C)C)CN1C(=O)c1ccccc1,?,.,.,.,.
CCOC(=O)CNC1CC(=O)N(c2cccc(Cl)c2)C1=O (stereo not drawn),10µM,.,.,.,?
COc1cc(/C=N/NC(=O)C(Cc2c[nH]c3ccccc23)NC(=O)OCC(C)C)cc([N+](=O)[O-])c1OCc1ccccc1 (stereo not drawn),?,.,.,.,.
O=C(Nn1cc(C(=O)Nc2ccccc2F)c2ccccc2c1=O)c1cnccn1,.,28µM,.,.,28µM
c1ccc2c(c1)CCN2CCN1CCc2ccccc21,3.5µM,?,.,.,.
Cn1nccc1NS(=O)(=O)c1ccc(NC(=O)C(F)(F)F)cc1,.,.,.,.,.
Cc1cc(NC(CC(C)C)C(=O)O)nc(Cc2ccccc2)n1 (stereo not drawn),.,.,.,.,.
Cc1cc(C)c2cc(C#N)c(N3CCCC3)nc2c1,.[12.7 µM],.,.,45µM,.[11.4 µM]
Cn1c(=O)c2c(nc(SCCN3CCCCC3)n2C)n(C)c1=O,.,.,.,.,.
COc1ccc(O)c(/C=N/n2c(-c3ccco3)csc2=Nc2cccnc2)c1,.,?,.,.,.
COc1cc2c(O)cc(C(=O)O)c(-c3cc(OC)c(OC)c(OC)c3)c2cc1OC,/,/,.,/,.
Cc1ccc(S(=O)(=O)N2CCC(C(=O)Nc3ccc(N4CCOCC4)cc3)CC2)cc1C,16µM,.,.,/,.
COc1ccc(-n2c(=O)c3c4c(sc3n3c(=S)[nH]nc23)CCC4)cc1,2.5µM,.,.,?,10µM
COC(=O)[C@H](CCSC)NC(=O)Nc1ccc(C(C)=O)cc1,.,.,.,.,.
CCCCc1ccc(NC(=S)Nc2ccc(Nc3ccc(OC)cc3)cc2)cc1,13µM,14µM,?,?,28µM
COc1ccccc1C(=O)NC(=S)Nc1cccc2cc(O)ccc12,/,/,.,/,?
CC(C)(C)c1ccc(OCCC(=O)Nc2cccc(S(=O)(=O)N3CCCC3)c2)cc1,3.5µM,.,.,/,.
Cc1cc(C)nc(NS(=O)(=O)c2ccc(NC(=O)NC3CCCCC3)cc2)n1,.[12.7 µM],.,.,.,.
SMILES,G9a inh,BAZ2B inh,HP1b binding inh,Sfp PPTase inh,JMJD2A Tudor inh
N=C1/C(=C/c2cccn2Cc2ccc(Cl)cc2)C(=O)N=C2SC=CN12,.,?,.,39.8µM,.
COc1ccc(CSc2nnc(SCc3ccc([N+](=O)[O-])cc3)s2)cc1,.,.,.,.,.
CCOn1c(=O)c(=O)n(OC)c2ccccc21,.,.,.,.,.
CCCCOC(=O)n1c(=S)oc2cc(Cl)ccc21,.[0.501 µM],.,.,56.2µM,.
O=C(CCC1CCCC1)N1CCC(N2CCCCCC2)CC1,?,56µM,?,.,4µM
CCOC(=O)c1ccc(NC(=O)COc2ccccc2CNCCc2ccccc2)cc1,.,.,.,50µM,.
CC(C)(C)c1ccc(C(=O)NNc2ccc(F)cc2F)cc1,22µM,.,.,.,89µM
Cc1ccc(NC2CCCN(C(=O)c3cn4cccc(C)c4n3)C2)cc1C (stereo not drawn),?,.,.,.,.
O=C(COC(=O)c1cccc(S(=O)(=O)N2CCN(c3ccccc3)CC2)c1)NCC1CCCO1 (stereo not drawn),.,.,.,.,.
Cc1ccccc1NC(=S)N(CCN(C)C)C(C)c1ccco1 (stereo not drawn),.,.,.,.,.
O=C(CCCN1C(=O)/C(=C/c2ccco2)SC1=S)Nc1ccccc1C(=O)O,/,40µM,.,50µM,89µM
Clc1ccc(CN2CCC(c3ccccc3)CC2)cc1,.,.,.,.,.
COc1ccccc1CNC(=O)CCNC(=O)Cn1ccc2ccccc2c1=O,.[12.7 µM],.,.,.,.
CC(c1ccccc1)n1c(-c2ccc(C(C)(C)C)cc2)n[nH]c1=S (stereo not drawn),31.6µM,?,.,.,?
Cc1cccc(NC(=O)CNC(=O)COC(=O)c2ccco2)c1C,.[2.33 µM],.,.,/,.
O=C(CSc1nc(-c2ccccc2)c(-c2ccccc2)[nH]1)NCC1CCCO1 (stereo not drawn),28µM,?,.,.,.
O=C(N/N=C/c1ccccn1)c1cccs1,.,32µM,.,.,?
CCCCN(C)c1nc(-c2ccco2)c2c(c1C#N)CC(C)(C)OC2,45µM,.,.,35µM,89µM
Cc1ccccc1N1CCN(Cc2c[nH]c3ccccc23)CC1,31.6µM,?,?,.,5.01µM
CCOC(=O)N1CCN(C(=O)CSc2nnc(-c3cccc(Cl)c3)o2)CC1,.,.,.,.,.
Cc1ccccc1NC(=O)CSc1ccc(-c2ccc(-n3cccn3)cc2)nn1,.,.,.,/,.
Cc1nn(CCC(=O)NNC(=S)Nc2ccccc2)c(C)c1Br,13µM,.,.,.,.
O=C1c2cccc(Cl)c2C(=O)c2c1cccc2N1CCCC1,/,/,22.4µM,/,?
O=C(O)c1cc(-c2ccco2)[nH]n1,?,.,.,22.4µM,79.4µM
COC(=O)c1cc(NC(=O)c2cc(-c3ccc(Cl)cc3)oc2C(F)(F)F)ccc1N1CCOCC1,.,.,.,.,.
SMILES,G9a inh,BAZ2B inh,HP1b binding inh,Sfp PPTase inh,JMJD2A Tudor inh
CSc1ccccc1NC(=O)Nc1cccc(Cl)c1Cl,.,.,.,.,.
Cc1cc(NC(=O)CSc2nccn2C)no1,.,.,.,.,.
COc1ccc(COc2cc(-c3cccc(OC)c3)nc3ccc(N)cc23)cc1,45µM,?,.,.,?
COc1ccccc1CCNCc1ccc(OC)c(OCc2ccccc2)c1,?,?,?,?,3.16µM
Cc1cc(C)c2cc3c(N)c(C(=O)Nc4c(C)[nH]c(=O)[nH]c4=O)sc3nc2c1,.,50.1µM,.,?,?
O=C(Oc1ccc(Br)cc1C(=S)N1CCOCC1)c1ccc([N+](=O)[O-])cc1[N+](=O)[O-],8.91µM,?,?,50.1µM,?
Cc1cc2ccccc2c(=O)[nH]1,.[12.7 µM],.,.,.,.
Cc1cccc(C)c1NC(=S)N(CCCN1CCCCC1)Cc1ccco1,.,?,.,.,.
Cc1occc1C(=O)NCc1ccccc1,.[0.0925 µM],.,.,.,.

# High-throughput results deposited in PubChem by National Center for Advancing Translational Sciences (NCATS).
